Source: PubChem
hgDAF-12 ag = agonists of H. glycines DAF-12 nuclear receptor | HEK293 GAL4-hgDAF12 UAS-luciferase reporter, agonist luminescence; normalized to butyrate control | activation, % at 6.8 µM | 1.8% of 370,000 active;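 active = activation above a cutoff set at the mean of all screened compounds plus 3 SD, cut at about 10% in these data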;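 note: 0% = DMSO wells and 100% = sodium butyrate wells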
DAX1 inh-1 = DAX1 (NR0B1) inhibition, primary screen; inhibition, % at 6.8 µM; 1.1% of 370,000 active; AID 652010; HEK293T StAR-luciferase reporter, SF-1/DAX-1 repression relief;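 active = inhibition above the mean over all tested compounds plus 3 SD, cut at about 3.6% in these data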;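 note: 0% = DAX-1 cells with DMSO and 100% = cells lacking DAX-1 with DMSO; higher inhibition means more luminescence from relief of DAX-1 repression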
DAX1 inh-2 = inhibits human nuclear receptor DAX1; P51843; HEK293 Gal4-DAX1 luciferase reporter, luminescence; inhibition, % at 6.75 µM; 0.99% of 340,000 active;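 active = inhibition above the mean over all tested compounds plus 3 SD, cut at about 4.2% in these data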;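 note: 0% = DAX1-transfected cells with DMSO and 100% = empty-vector control cells with DMSO; inhibition shows as a rise in luminescence from relieved DAX1 repression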
hcDAF12 agonist = activators of H. contortus DAF-12 nuclear receptor; HEK293 hcDAF-12 lit1-tk-luc reporter, luminescence; 0% DMSO, 100% Δ7-dafachronic acid; activation, % at 6.8 µM; 1.4% of 370,000 active;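 active = activation above the mean of all tested compounds plus 3 SD, cut at about 5.5% in these data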;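 note: 100% = response to 3 µM Δ7-dafachronic acid high control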
ssDAF-12 act = activates DAF-12 receptor from parasite S. stercoralis; activation, % at 6.8 µM; AID 652126; HEK293 ssDAF-12/GRIP1 lit1-tk-luc reporter, luminescence; % of 3 µM dafachronic acid response; 1% of 370,000 active;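 active = activation above the mean over all tested compounds plus 3 SD, cut at about 0.9% in these data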;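 note: 0% = DMSO-only wells and 100% = 3 µM delta7-dafachronic acid wells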
GAA850 FXN act = activators of GAA850 frataxin (FXN) promoter; HEK293 lucGAA850 FXN promoter luciferase reporter, 24 h; percent of 10 µM SAHA response; activation, % at 6 µM; 0.56% of 360,000 active;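 active = activation above the average of all compounds screened plus 3 SD, cutoff fixed separately per campaign, cut at about 7.5% in these data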;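 note: 0% = DMSO wells and 100% = 10 µM SAHA wells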
LXR ag = activates human LXR-beta, counter-screen for hcDAF-12 agonists | AID 743027 | HEK293 Gal4-LXR tk-luc reporter, luminescence, 24 h; normalized: DMSO 0%, positive control 100% | 3,400 tested, under 10 active | shares compounds with hcDAF12 agonist | activation, % at 6.8 µM;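 active = mean percent activation of the reporter above a cutoff set as the average over tested compounds plus their standard deviation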
Target sequence (P55055 whole entry, looked up, the tested form may be a part): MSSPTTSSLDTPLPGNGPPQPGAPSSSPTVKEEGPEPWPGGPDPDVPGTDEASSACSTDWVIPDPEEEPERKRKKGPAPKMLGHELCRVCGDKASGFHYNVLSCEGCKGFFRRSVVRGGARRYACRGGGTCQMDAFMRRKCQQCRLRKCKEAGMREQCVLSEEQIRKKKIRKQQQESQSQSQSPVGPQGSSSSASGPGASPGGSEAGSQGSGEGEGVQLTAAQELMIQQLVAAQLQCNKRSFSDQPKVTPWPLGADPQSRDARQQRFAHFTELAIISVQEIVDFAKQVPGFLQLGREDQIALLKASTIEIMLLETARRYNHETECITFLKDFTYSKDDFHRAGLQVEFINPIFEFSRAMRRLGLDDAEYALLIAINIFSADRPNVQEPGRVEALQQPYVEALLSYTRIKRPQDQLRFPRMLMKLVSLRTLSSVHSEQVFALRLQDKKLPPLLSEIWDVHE
hcDAF12 conf = confirmation of H. contortus DAF-12 agonists. shares compounds with hcDAF12 agonist. HEK293 hcDAF-12 lit1-tk-luc reporter, luminescence; % of Δ7-dafachronic acid response. activation, % at 6.8 µM. 61% of 3,400 active. AID 743032;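 active = mean activation across triplicate tests above the threshold derived from the earlier primary screen, cut at about 5.5% in these data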;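 note: 0% = DMSO only wells and 100% = 3 µM Δ7-dafachronic acid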
The depositor's hits bear a star; x = not tested or not shown. Hits are enriched below; roughly 4.5% of the tested compounds scored in any of these assays.

SMILES | hgDAF-12 ag | DAX1 inh-1 | DAX1 inh-2 | hcDAF12 agonist | ssDAF-12 act | GAA850 FXN act | LXR ag | hcDAF12 conf
Cc1ccc(NC(=O)c2nsc(Cl)c2Cl)cc1 | 11* | 3 | 5.8* | 13* | 2.1* | 4 | 2 | 14*
COCCN(Cc1cc2cc(C)ccc2n2nnnc12)C(=S)Nc1ccc(OC)cc1 | -4 | 0 | -1 | -1 | 0 | 0 | x | x
COC(=O)c1sc(NC(=O)COc2ccccc2C)nc1C | -1 | 1 | 0 | 0 | -2 | 3 | x | x
O=c1c(-c2cccc3ccccc23)[n+]([O-])c2ccccc2n1O | 3 | -1 | -2 | 7.3* | 0 | -1 | 0 | 5.9*
CS(=O)(=O)Nc1cccc(C2=NN(S(C)(=O)=O)C(c3ccc4c(c3)OCO4)C2)c1 (stereo not given) | 8 | 1 | 2 | 3 | -1 | 1 | x | x
N#CC(c1ccccc1O)N1N=C(c2ccccc2)CC1c1ccccc1 (stereo not given) | 8 | 1 | 4 | 9.2* | 1.6* | 8.2* | 1 | 7.3*
O=C(O)CC/C(=C\c1cc([N+](=O)[O-])ccc1Cl)c1nc2ccccc2s1 | 4 | 0 | -1 | 8.8* | 0 | 3 | 0 | 7.9*
COc1ccc(/C=C\c2nc(=O)c3ccccc3o2)cc1 | 19* | 4.2* | -1 | 7.2* | 0 | 4 | 1 | 11*
CCCCC(=O)N(C)c1c(C)nc2ccc(C(=O)N3CCN(S(=O)(=O)CC)CC3)cn12 | 0 | 0 | x | -2 | -1 | 1 | x | x
CCNC(=S)Nc1ccc(OCc2nc3ccccc3s2)cc1 | 10 | 1 | 4 | 7.8* | 1.2* | 1 | 1 | 8.2*
CC(C)(C)c1ccc(C(=O)NCC(=O)OCC(=O)N2CCN(S(=O)(=O)c3ccc(Cl)cc3)CC2)cc1 | 3 | 2 | 1 | 15* | 0 | 1 | 0 | 3
CC1(C)CC2CC(C)(CN2C(=S)Nc2ccccc2F)C1 (stereo not given) | -2 | 0 | -1 | 0 | -1 | 1 | x | x
CCCS(=O)(=O)N1CCN(Cc2c[nH]c3ccccc23)CC1 | 2 | 0 | 0 | 7.2* | 1.4* | 2 | 0 | 5
CCCSc1nnc(-c2ccco2)n1C | 3 | 0 | x | -1 | -1 | x | x | x
CCC(=O)N1CCN(c2ccc(NC(=O)c3ccc4c(c3)OCCO4)cc2)CC1 | 2 | 0 | -1 | -1 | -2 | 1 | x | x
O=C(CNCc1ccccc1[N+](=O)[O-])N1CCC2(CC1)OCCO2 | 13* | 2 | x | 7.0* | 0 | x | 0 | 5
Cc1ccc(NCc2nc3ccccc3n2C)c(C)c1 | 12* | 3.7* | -1 | 12* | 1 | 1 | 1 | 11*
COc1c2c(cc3oc(CO[C@@H]4O[C@H](CO)[C@@H](O)[C@H](O)[C@H]4O)cc(=O)c13)O[C@H](C(C)(C)O)C2 | 2 | 1 | 0 | -1 | -1 | 1 | x | x
CN1C(=O)C[C@@](C#N)(C(=O)N2CCOCC2)[C@H]1c1ccccc1 | -2 | 1 | x | 0 | -1 | x | x | x
Cc1cc(Br)ccc1OCCCN1CCC(C(O)(c2ccccc2)c2ccccc2)CC1 | 2 | 1 | x | 0 | -1 | x | x | x
Cc1ccc2nc(C3CCCCC3)c(CC(C)(C)C)n2c1 | -1 | 0 | x | 0 | 0 | x | x | x
Cc1ccc(NC(=O)Cc2c(Cl)cccc2Cl)cc1S(=O)(=O)N(C)C | -2 | -1 | -1 | 11* | -1 | 0 | 0 | 2
C/C(=N\NC(=O)c1ccc2c(c1)OCCO2)c1ccccc1 | 8 | 0 | 2 | -1 | 0 | 3 | x | x
Clc1ccc(Cl)c2sc(N3CCOCC3)nc12 | 3 | 0 | -2 | 2 | -1 | 2 | x | x
Cc1ccc(OCc2cc(C(=O)N3CCN(C4CCCC4)CC3)no2)cc1C | 4 | 0 | 2 | -1 | -1 | 2 | x | x
SMILES | hgDAF-12 ag | DAX1 inh-1 | DAX1 inh-2 | hcDAF12 agonist | ssDAF-12 act | GAA850 FXN act | LXR ag | hcDAF12 conf
CCOc1ccc2nc(SCC(=O)Nc3ccc4c(c3)OCCO4)[nH]c2c1 | 3 | 0 | 0 | 7.3* | -1 | 0 | 0 | 1
N#Cc1ccsc1NC(=O)COC(=O)c1cc2ccccc2cc1O | 5 | 2 | 2 | 9.3* | 1.1* | 4 | 0 | 10*
Cc1cc(OCc2cc(C(=O)N(C)CC3CCOCC3)no2)cc(C)c1Cl | 5 | 0 | 1 | 1 | 0 | 3 | x | x
COc1ccc([C@@H]2[C@@H]3C(=O)N(C(C)(C)C)C(=O)[C@@H]3[C@]3(Cc4ccc(Cl)cc4)C(=O)N(c4ccc(OC)cc4)C(=O)N23)cc1 | 0 | 0 | 3 | -2 | -1 | 0 | x | x
COc1cc(OC)cc(-c2nc3cc(C)ccc3o2)c1 | 10 | 3.8* | 2 | 17* | 2.3* | 8 | 1 | 13*
COc1ccc2c(CCN3C(=O)c4ccccc4C3=O)c(-c3c(CCN4C(=O)c5ccccc5C4=O)c4ccccc4n3C(=O)OC(C)(C)C)[nH]c2c1 | -3 | x | x | -1 | -2 | x | x | x
CSc1nnc2sc3cc(C)ccc3n12 | 7 | -1 | 1 | 9.6* | 0 | 4 | 0 | 5
CCOC(=O)c1cc(NC(=O)c2ccc(C)cc2)c(=O)oc1C(F)(F)F | 6 | 0 | -1 | 0 | 0 | 1 | x | x
O=C(c1ccco1)N1CCC(c2nc3ccccc3[nH]2)CC1 | 0 | 2 | -1 | -1 | 0 | 0 | x | x
O=C(Nc1nc2c(F)c(F)c(F)cc2s1)c1ccco1 | 5 | 0 | 1 | 1 | -1 | 0 | x | x
CCCCCCCN1CCN=C1N(C)C | 0 | 0 | 0 | -1 | -1 | 0 | x | x
N#C/C(=C\c1ccc([N+](=O)[O-])cc1)C(=O)Nc1ccccc1O | 6 | 0 | -1 | 4 | 0 | 4 | x | x
Fc1ccccc1-c1nc(-c2ccccc2)no1 | 10 | 4 | 1 | 10* | 1.9* | 3 | 2 | 18*
[O-][n+]1c2ccccc2c2n1CCCN=C2c1ccc(Cl)cc1 | 3 | 2 | 2 | 8.0* | 1 | 2 | 0 | 8.6*
Oc1cccc(Nc2nc(O)c(/C=C3\C=Nc4ccccc43)s2)c1 | 10 | 1 | -1 | 6.8* | 0 | -2 | 0 | 7.0*
Cc1cc(C(=O)Nc2ccc(Cl)c(Cl)c2)n(-c2ccccc2)n1 | 0 | -1 | x | -1 | -1 | x | x | x
Cc1ccc(C(=O)Nc2cccc(C(=O)N/N=C/c3ccccc3F)c2)cc1 | 5 | 0 | -2 | 1 | -1 | 0 | x | x
CCOC(=O)c1nn(-c2ccc(C)cc2)cc1C(=O)c1ccccc1 | 13* | 3 | 3 | 6.9* | 0 | 4 | 1 | 5.7*
